From publication PMC11006913
Residue numbers refer to the chain shown, from its start.

Columns and labels:
Test in all cases: PBM; 200 nM protein, PBS
Conditions in all cases: dsDNA, one strand shown
HOXB4 [1] = target: HOXB4 (Homo sapiens, UniProt P17483 148-234)
HOXC9 [2] = target: HOXC9 (Homo sapiens, UniProt P31274 178-260, K195R)
PAX4 [3] = target: T1, PAX4 (Homo sapiens, UniProt O43316 9-242, R200K)
T1 sequence: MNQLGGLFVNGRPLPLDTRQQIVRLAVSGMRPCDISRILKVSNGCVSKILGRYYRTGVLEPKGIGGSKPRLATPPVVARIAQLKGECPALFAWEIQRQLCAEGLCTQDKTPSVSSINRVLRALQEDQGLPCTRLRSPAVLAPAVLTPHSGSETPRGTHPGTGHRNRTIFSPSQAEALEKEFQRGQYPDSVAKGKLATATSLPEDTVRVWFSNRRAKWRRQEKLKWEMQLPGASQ

PAX4 [4] = target: T2, PAX4 (Homo sapiens, UniProt O43316 9-242)
T2 sequence: T1 sequence with K192R

HOXB4 [5] = target: HOXB4 (Homo sapiens, UniProt P17483 148-234, V174I)
Sequence of HOXB4 (Homo sapiens, UniProt P17483 148-234, V174I) (P17483 148-234 V174I): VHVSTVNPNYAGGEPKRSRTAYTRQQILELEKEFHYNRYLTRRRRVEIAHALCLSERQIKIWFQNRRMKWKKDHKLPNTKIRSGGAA

HOXC9 [6] = target: HOXC9 (Homo sapiens, UniProt P31274 178-260)
Sequence of HOXC9 (Homo sapiens, UniProt P31274 178-260) (P31274 178-260): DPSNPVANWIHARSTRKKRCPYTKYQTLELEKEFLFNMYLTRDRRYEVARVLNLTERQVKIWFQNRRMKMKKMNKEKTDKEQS

PAX4 [7] = target: T3, PAX4 (Homo sapiens, UniProt O43316 9-242, R200Q)
T3 sequence: T1 sequence with K192Q

HOXC9 [8] = target: HOXC9 (Homo sapiens, UniProt P31274 178-260, R193K)
Sequence of HOXC9 (Homo sapiens, UniProt P31274 178-260, R193K) (P31274 178-260 R193K): as the sequence (P31274 178-260) above, with R16K counted along it

PAX4 [9] = target: T4, PAX4 (Homo sapiens, UniProt O43316 9-242, F177V)
T4 sequence: T1 sequence with F169V, K192R

PAX4 [10] = target: T5, PAX4 (Homo sapiens, UniProt O43316 9-242, F177Y)
T5 sequence: T1 sequence with F169Y, K192R

HOXC9 [11] = target: HOXC9 (Homo sapiens, UniProt P31274 178-260, R222W)
Sequence of HOXC9 (Homo sapiens, UniProt P31274 178-260, R222W) (P31274 178-260 R222W): as the sequence (P31274 178-260) above, with R45W counted along it

PAX4 [12] = target: T6, PAX4 (Homo sapiens, UniProt O43316 9-242, R227W)
T6 sequence: T1 sequence with K192R, R219W

HOXA4 [13] = target: HOXA4 (Homo sapiens, UniProt Q00056 201-287, W262R)
Sequence of HOXA4 (Homo sapiens, UniProt Q00056 201-287, W262R) (Q00056 201-287 W262R): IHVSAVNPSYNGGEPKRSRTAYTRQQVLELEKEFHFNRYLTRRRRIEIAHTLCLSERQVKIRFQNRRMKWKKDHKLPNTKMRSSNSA

VENTX = target: T7, VENTX (Homo sapiens, UniProt O95231 78-163, Y115F)
T7 sequence: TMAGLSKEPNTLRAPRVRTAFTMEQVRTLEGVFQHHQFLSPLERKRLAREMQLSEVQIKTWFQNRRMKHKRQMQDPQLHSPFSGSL

HOXA2 [14] = target: HOXA2 (Homo sapiens, UniProt O43364 129-215, R185T)
Sequence of HOXA2 (Homo sapiens, UniProt O43364 129-215, R185T) (O43364 129-215 R185T): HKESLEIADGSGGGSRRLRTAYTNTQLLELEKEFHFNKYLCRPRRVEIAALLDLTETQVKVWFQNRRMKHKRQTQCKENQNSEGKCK

HOXA4 [15] = target: HOXA4 (Homo sapiens, UniProt Q00056 201-287, R217L)
Sequence of HOXA4 (Homo sapiens, UniProt Q00056 201-287, R217L) (Q00056 201-287 R217L): as the sequence (Q00056 201-287 W262R) above, with R17L, R62W counted along it

HOXA2 [16] = target: HOXA2 (Homo sapiens, UniProt O43364 129-215, R185K)
Sequence of HOXA2 (Homo sapiens, UniProt O43364 129-215, R185K) (O43364 129-215 R185K): as the sequence (O43364 129-215 R185T) above, with T57K counted along it

HOXA4 [17] = target: HOXA4 (Homo sapiens, UniProt Q00056 201-287)
Sequence of HOXA4 (Homo sapiens, UniProt Q00056 201-287) (Q00056 201-287): as the sequence (Q00056 201-287 W262R) above, with R62W counted along it

VAX1 [18] = target: VAX1 (Homo sapiens, UniProt Q5SQQ9 86-172)
Sequence of VAX1 (Homo sapiens, UniProt Q5SQQ9 86-172) (Q5SQQ9 86-172): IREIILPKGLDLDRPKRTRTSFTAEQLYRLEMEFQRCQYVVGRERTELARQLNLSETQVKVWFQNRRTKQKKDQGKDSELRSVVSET

VAX1 [19] = target: VAX1 (Homo sapiens, UniProt Q5SQQ9 86-172, T142I)
Sequence of VAX1 (Homo sapiens, UniProt Q5SQQ9 86-172, T142I) (Q5SQQ9 86-172 T142I): as the sequence (Q5SQQ9 86-172) above, with T57I counted along it

HOXA2 [20] = target: HOXA2 (Homo sapiens, UniProt O43364 129-215, Y150S)
Sequence of HOXA2 (Homo sapiens, UniProt O43364 129-215, Y150S) (O43364 129-215 Y150S): as the sequence (O43364 129-215 R185T) above, with Y22S, T57R counted along it

HOXA4 [21] = target: HOXA4 (Homo sapiens, UniProt Q00056 201-287, W262F)
Sequence of HOXA4 (Homo sapiens, UniProt Q00056 201-287, W262F) (Q00056 201-287 W262F): as the sequence (Q00056 201-287 W262R) above, with R62F counted along it

HOXA2 [22] = target: HOXA2 (Homo sapiens, UniProt O43364 129-215)
Sequence of HOXA2 (Homo sapiens, UniProt O43364 129-215) (O43364 129-215): as the sequence (O43364 129-215 R185T) above, with T57R counted along it

VAX1 [23] = target: VAX1 (Homo sapiens, UniProt Q5SQQ9 86-172, K157R)
Sequence of VAX1 (Homo sapiens, UniProt Q5SQQ9 86-172, K157R) (Q5SQQ9 86-172 K157R): as the sequence (Q5SQQ9 86-172) above, with K72R counted along it

ALX4 [24] = target: ALX4 (Homo sapiens, UniProt Q9H161 200-286)
Sequence of ALX4 (Homo sapiens, UniProt Q9H161 200-286) (Q9H161 200-286): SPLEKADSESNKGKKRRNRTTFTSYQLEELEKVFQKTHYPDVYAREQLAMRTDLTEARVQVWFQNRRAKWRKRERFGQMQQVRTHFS

PRRX1 [25] = target: PRRX1 (Homo sapiens, UniProt P54821 80-166, F113S)
Sequence of PRRX1 (Homo sapiens, UniProt P54821 80-166, F113S) (P54821 80-166 F113S): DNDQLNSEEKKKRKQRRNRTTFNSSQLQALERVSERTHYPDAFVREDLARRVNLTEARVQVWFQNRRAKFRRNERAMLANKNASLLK

ALX4 [26] = target: ALX4 (Homo sapiens, UniProt Q9H161 200-286, Q225E)
Sequence of ALX4 (Homo sapiens, UniProt Q9H161 200-286, Q225E) (Q9H161 200-286 Q225E): as the sequence (Q9H161 200-286) above, with Q26E counted along it

ALX3 [27] = target: ALX3 (Homo sapiens, UniProt O95076 139-225, N203Q)
Sequence of ALX3 (Homo sapiens, UniProt O95076 139-225, N203Q) (O95076 139-225 N203Q): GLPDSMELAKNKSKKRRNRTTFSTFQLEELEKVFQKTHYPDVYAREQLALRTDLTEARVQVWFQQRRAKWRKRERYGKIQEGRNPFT

ALX3 [28] = target: ALX3 (Homo sapiens, UniProt O95076 139-225)
Sequence of ALX3 (Homo sapiens, UniProt O95076 139-225) (O95076 139-225): as the sequence (O95076 139-225 N203Q) above, with Q65N counted along it

ALX3 [29] = target: ALX3 (Homo sapiens, UniProt O95076 139-225, L168Q)
Sequence of ALX3 (Homo sapiens, UniProt O95076 139-225, L168Q) (O95076 139-225 L168Q): as the sequence (O95076 139-225 N203Q) above, with L30Q, Q65N counted along it

ALX3 [30] = target: ALX3 (Homo sapiens, UniProt O95076 139-225, L168V)
Sequence of ALX3 (Homo sapiens, UniProt O95076 139-225, L168V) (O95076 139-225 L168V): as the sequence (O95076 139-225 N203Q) above, with L30V, Q65N counted along it

ALX3 [31] = target: ALX3 (Homo sapiens, UniProt O95076 139-225, N203S)
Sequence of ALX3 (Homo sapiens, UniProt O95076 139-225, N203S) (O95076 139-225 N203S): as the sequence (O95076 139-225 N203Q) above, with Q65S counted along it

PRRX1 [32] = target: PRRX1 (Homo sapiens, UniProt P54821 80-166)
Sequence of PRRX1 (Homo sapiens, UniProt P54821 80-166) (P54821 80-166): as the sequence (P54821 80-166 F113S) above, with S34F counted along it

Sequence of HOXB4 (Homo sapiens, UniProt P17483 148-234) (P17483 148-234): as the sequence (P17483 148-234 V174I) above, with I27V counted along it
Sequence of HOXC9 (Homo sapiens, UniProt P31274 178-260, K195R) (P31274 178-260 K195R): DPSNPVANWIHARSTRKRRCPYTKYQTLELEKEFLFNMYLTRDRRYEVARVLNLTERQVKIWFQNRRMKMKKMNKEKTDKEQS

Question: For AGGGGGGG, which binding signal (HOXB4 [1]) is on record?
Answer: Its binding signal is 7.37 upbm affinity estimate (log intensity, higher = more binding, comparable within an allelic series).

Question: What about the binding signal (HOXC9 [2]) of the same sequence?
Answer: Its binding signal is 9.2 upbm affinity estimate (log intensity, higher = more binding, comparable within an allelic series).

Question: What about the binding signal (PAX4 [3]) of the same sequence?
Answer: The binding signal was 9.12 upbm affinity estimate (log intensity, higher = more binding, comparable within an allelic series).

Question: What about the binding signal (PAX4 [4]) of the same sequence?
Answer: Its binding signal is 9.16 upbm affinity estimate (log intensity, higher = more binding, comparable within an allelic series).

Question: And the binding signal (HOXB4 [5])?
Answer: Its binding signal is 7.23 upbm affinity estimate (log intensity, higher = more binding, comparable within an allelic series).

Question: And the binding signal (HOXC9 [6])?
Answer: Its binding signal is 9.24 upbm affinity estimate (log intensity, higher = more binding, comparable within an allelic series).

Question: And the binding signal (PAX4 [7])?
Answer: Its binding signal is 9.15 upbm affinity estimate (log intensity, higher = more binding, comparable within an allelic series).

Question: What about the binding signal (HOXC9 [8]) of the same sequence?
Answer: Its binding signal is 9.31 upbm affinity estimate (log intensity, higher = more binding, comparable within an allelic series).

Question: What about the binding signal (PAX4 [9]) of the same sequence?
Answer: Its binding signal is 8.93 upbm affinity estimate (log intensity, higher = more binding, comparable within an allelic series).

Question: What about the binding signal (PAX4 [10]) of the same sequence?
Answer: Its binding signal is 9.09 upbm affinity estimate (log intensity, higher = more binding, comparable within an allelic series).

Question: What about the binding signal (HOXC9 [11]) of the same sequence?
Answer: Its binding signal is 9.11 upbm affinity estimate (log intensity, higher = more binding, comparable within an allelic series).

Question: And the binding signal (PAX4 [12])?
Answer: Its binding signal is 9.07 upbm affinity estimate (log intensity, higher = more binding, comparable within an allelic series).

Question: CCTAATGA was tested. Which binding signal (HOXB4 [1]) did it give?
Answer: The binding signal was 13 upbm affinity estimate (log intensity, higher = more binding, comparable within an allelic series).

Question: And the binding signal (HOXA4 [13])?
Answer: The binding signal was 10.5 upbm affinity estimate (log intensity, higher = more binding, comparable within an allelic series).

Question: And the binding signal (VENTX)?
Answer: The binding signal was 11.5 upbm affinity estimate (log intensity, higher = more binding, comparable within an allelic series).

Question: What about the binding signal (HOXA2 [14]) of the same sequence?
Answer: Its binding signal is 12.7 upbm affinity estimate (log intensity, higher = more binding, comparable within an allelic series).

Question: And the binding signal (HOXA4 [15])?
Answer: The binding signal was 11.7 upbm affinity estimate (log intensity, higher = more binding, comparable within an allelic series).

Question: What about the binding signal (HOXB4 [5]) of the same sequence?
Answer: The binding signal was 13.6 upbm affinity estimate (log intensity, higher = more binding, comparable within an allelic series).

Question: What about the binding signal (HOXA2 [16]) of the same sequence?
Answer: The binding signal was 13.4 upbm affinity estimate (log intensity, higher = more binding, comparable within an allelic series).

Question: And the binding signal (HOXA4 [17])?
Answer: Its binding signal is 13.7 upbm affinity estimate (log intensity, higher = more binding, comparable within an allelic series).

Question: What about the binding signal (VAX1 [18]) of the same sequence?
Answer: The binding signal was 13.2 upbm affinity estimate (log intensity, higher = more binding, comparable within an allelic series).

Question: What about the binding signal (VAX1 [19]) of the same sequence?
Answer: The binding signal was 13 upbm affinity estimate (log intensity, higher = more binding, comparable within an allelic series).

Question: And the binding signal (HOXA2 [20])?
Answer: The binding signal was 10.7 upbm affinity estimate (log intensity, higher = more binding, comparable within an allelic series).

Question: And the binding signal (HOXA4 [21])?
Answer: Its binding signal is 11.6 upbm affinity estimate (log intensity, higher = more binding, comparable within an allelic series).

Question: And the binding signal (HOXA2 [22])?
Answer: Its binding signal is 12.4 upbm affinity estimate (log intensity, higher = more binding, comparable within an allelic series).

Question: And the binding signal (VAX1 [23])?
Answer: Its binding signal is 13 upbm affinity estimate (log intensity, higher = more binding, comparable within an allelic series).

Question: Which results are given for CCCTTGCG?
Answer: binding signal (HOXB4 [1]): 7.39 upbm affinity estimate (log intensity, higher = more binding, comparable within an allelic series); binding signal (HOXA4 [13]): 9.76 upbm affinity estimate (log intensity, higher = more binding, comparable within an allelic series); binding signal (ALX4 [24]): 7.92 upbm affinity estimate (log intensity, higher = more binding, comparable within an allelic series); binding signal (PRRX1 [25]): 9.08 upbm affinity estimate (log intensity, higher = more binding, comparable within an allelic series); binding signal (ALX4 [26]): 7.92 upbm affinity estimate (log intensity, higher = more binding, comparable within an allelic series); binding signal (HOXA4 [15]): 9.77 upbm affinity estimate (log intensity, higher = more binding, comparable within an allelic series); binding signal (HOXB4 [5]): 7.32 upbm affinity estimate (log intensity, higher = more binding, comparable within an allelic series); binding signal (ALX3 [27]): 7.69 upbm affinity estimate (log intensity, higher = more binding, comparable within an allelic series); binding signal (HOXA4 [17]): 9.61 upbm affinity estimate (log intensity, higher = more binding, comparable within an allelic series); binding signal (ALX3 [28]): 7.65 upbm affinity estimate (log intensity, higher = more binding, comparable within an allelic series); binding signal (ALX3 [29]): 7.59 upbm affinity estimate (log intensity, higher = more binding, comparable within an allelic series); binding signal (ALX3 [30]): 7.6 upbm affinity estimate (log intensity, higher = more binding, comparable within an allelic series); binding signal (HOXA4 [21]): 9.81 upbm affinity estimate (log intensity, higher = more binding, comparable within an allelic series); binding signal (ALX3 [31]): 7.67 upbm affinity estimate (log intensity, higher = more binding, comparable within an allelic series); binding signal (PRRX1 [32]): 9.11 upbm affinity estimate (log intensity, higher = more binding, comparable within an allelic series)

Question: For ATAATGAT, which binding signal (HOXB4 [1]) is on record?
Answer: Its binding signal is 13.2 upbm affinity estimate (log intensity, higher = more binding, comparable within an allelic series).

Question: And the binding signal (HOXA4 [13])?
Answer: Its binding signal is 10.6 upbm affinity estimate (log intensity, higher = more binding, comparable within an allelic series).

Question: And the binding signal (HOXA2 [14])?
Answer: Its binding signal is 12.1 upbm affinity estimate (log intensity, higher = more binding, comparable within an allelic series).

Question: What about the binding signal (HOXA4 [15]) of the same sequence?
Answer: The binding signal was 12.2 upbm affinity estimate (log intensity, higher = more binding, comparable within an allelic series).

Question: And the binding signal (HOXB4 [5])?
Answer: The binding signal was 13.8 upbm affinity estimate (log intensity, higher = more binding, comparable within an allelic series).

Question: What about the binding signal (HOXA2 [16]) of the same sequence?
Answer: Its binding signal is 13.1 upbm affinity estimate (log intensity, higher = more binding, comparable within an allelic series).

Question: What about the binding signal (HOXA4 [17]) of the same sequence?
Answer: Its binding signal is 13.9 upbm affinity estimate (log intensity, higher = more binding, comparable within an allelic series).

Question: What about the binding signal (VAX1 [19]) of the same sequence?
Answer: Its binding signal is 12.3 upbm affinity estimate (log intensity, higher = more binding, comparable within an allelic series).

Question: What about the binding signal (HOXA2 [20]) of the same sequence?
Answer: The binding signal was 10.9 upbm affinity estimate (log intensity, higher = more binding, comparable within an allelic series).

Question: And the binding signal (HOXA4 [21])?
Answer: Its binding signal is 11.5 upbm affinity estimate (log intensity, higher = more binding, comparable within an allelic series).

Question: What about the binding signal (HOXA2 [22]) of the same sequence?
Answer: Its binding signal is 12.1 upbm affinity estimate (log intensity, higher = more binding, comparable within an allelic series).

Question: CAGGCCCC was tested. Which binding signal (HOXB4 [1]) did it give?
Answer: The binding signal was 7.68 upbm affinity estimate (log intensity, higher = more binding, comparable within an allelic series).

Question: And the binding signal (HOXA4 [13])?
Answer: The binding signal was 9.66 upbm affinity estimate (log intensity, higher = more binding, comparable within an allelic series).

Question: And the binding signal (HOXA4 [15])?
Answer: The binding signal was 9.56 upbm affinity estimate (log intensity, higher = more binding, comparable within an allelic series).

Question: What about the binding signal (HOXB4 [5]) of the same sequence?
Answer: The binding signal was 7.6 upbm affinity estimate (log intensity, higher = more binding, comparable within an allelic series).

Question: What about the binding signal (ALX3 [27]) of the same sequence?
Answer: Its binding signal is 7.7 upbm affinity estimate (log intensity, higher = more binding, comparable within an allelic series).

Question: What about the binding signal (HOXA4 [17]) of the same sequence?
Answer: Its binding signal is 9.7 upbm affinity estimate (log intensity, higher = more binding, comparable within an allelic series).

Question: And the binding signal (ALX3 [28])?
Answer: The binding signal was 7.63 upbm affinity estimate (log intensity, higher = more binding, comparable within an allelic series).

Question: And the binding signal (ALX3 [29])?
Answer: The binding signal was 7.69 upbm affinity estimate (log intensity, higher = more binding, comparable within an allelic series).

Question: And the binding signal (ALX3 [30])?
Answer: Its binding signal is 7.7 upbm affinity estimate (log intensity, higher = more binding, comparable within an allelic series).

Question: What about the binding signal (HOXA4 [21]) of the same sequence?
Answer: Its binding signal is 9.81 upbm affinity estimate (log intensity, higher = more binding, comparable within an allelic series).

Question: What about the binding signal (ALX3 [31]) of the same sequence?
Answer: The binding signal was 7.69 upbm affinity estimate (log intensity, higher = more binding, comparable within an allelic series).
